Measurements: PubChem BioAssay AID1159580 (chemical genetic matrix, 2015)
Among all 5,500 compounds or so, about 2,000 (36%) were called active. Inconclusive results (about 18%) are left out. No stated cut-off is given here; in the data, active means normalized growth mostly below about 0.91 (no sharp cut-off); inconclusive means no clear call, values can overlap the other calls; inactive means mostly above about 0.92. The list shows a part of the results.

Test: chemical genetic growth profiling, strain panel (AID 1159580);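 further: tested at 20 µM; growth read once vehicle control cultures reached saturation at 30 °C; 1 = growth at the plate median or of vehicle wells; lower values mean less growth of the strain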
Conditions: growth OD
[1] = S. cerevisiae deletion strains, locus YDR150W, strain NUM1, active compounds read low
[2] = S. cerevisiae deletion strains, locus YPL055C, strain LGE1, active compounds read low
[3] = S. cerevisiae deletion strains, locus YPL241C, strain CIN2, active compounds read low
[4] = S. cerevisiae deletion strains, locus YAL013W, strain DEP1, active compounds read low
[5] = S. cerevisiae deletion strains, locus YBR229C, strain ROT2, active compounds read low
[6] = S. cerevisiae deletion strains, locus YDL101C, strain DUN1, active compounds read low
[7] = S. cerevisiae deletion strains, locus YDL134C, strain PPH21, active compounds read low
[8] = S. cerevisiae deletion strains, locus YEL061C, strain CIN8, active compounds read low
[9] = S. cerevisiae deletion strains, locus YGR078C, strain PAC10, active compounds read low
[10] = S. cerevisiae deletion strains, locus YHR030C, strain SLT2, active compounds read low
[11] = S. cerevisiae deletion strains, locus YHR087W, strain rtc3, active compounds read low
[12] = S. cerevisiae deletion strains, locus YJR043C, strain POL32, active compounds read low
[13] = S. cerevisiae deletion strains, locus YJR075W, strain HOC1, active compounds read low
[14] = S. cerevisiae deletion strains, locus YKL190W, strain CNB1, active compounds read low
[15] = S. cerevisiae deletion strains, locus YLR039C, strain RIC1, active compounds read low
[16] = S. cerevisiae deletion strains, locus YLR058C, strain SHM2 (second series), active compounds read low
[17] = S. cerevisiae deletion strains, locus YLR085C, strain ARP6, active compounds read low
[18] = S. cerevisiae deletion strains, locus YLR262C, strain YPT6, active compounds read low
[19] = S. cerevisiae deletion strains, locus YML094W, strain GIM5, active compounds read low
[20] = S. cerevisiae deletion strains, locus YMR219W, strain ESC1, active compounds read low
[21] = S. cerevisiae deletion strains, locus YMR263W, strain SAP30, active compounds read low
[22] = S. cerevisiae deletion strains, locus YMR307W, strain GAS1, active compounds read low
[23] = S. cerevisiae deletion strains, locus YNL153C, strain GIM3, active compounds read low
[24] = S. cerevisiae deletion strains, locus YNL298W, strain CLA4 (second series), active compounds read low
[25] = S. cerevisiae deletion strains, locus YNL322C, strain KRE1, active compounds read low
[26] = S. cerevisiae deletion strains, locus YNR030W, strain Alg12, active compounds read low
[27] = S. cerevisiae deletion strains, locus YPR135W, strain CTF4, active compounds read low

Measured: normalized growth

O=C(O)CCC/C=C\C[C@@H]1[C@@H](/C=C/[C@H](O)C2Cc3ccccc3C2)[C@@H](F)C[C@@H]1O
inactive: S. cerevisiae deletion strains, locus YAL040C, strain CLN3, active compounds read low 0.995 | S. cerevisiae deletion strains, locus YCL061C, strain MRC1 (second series), active compounds read low 0.998 | [1] 1.01 | S. cerevisiae deletion strains, locus YDR363W, strain ESC2, active compounds read low 0.993 | S. cerevisiae deletion strains, locus YER002W, strain NOP16, active compounds read low 0.988 | S. cerevisiae deletion strains, locus YNL175C, strain NOP13, active compounds read low 0.982 | S. cerevisiae deletion strains, locus YNL197C, strain WHI3, active compounds read low 0.989 | S. cerevisiae deletion strains, locus YNL224C, strain SQS1, active compounds read low 0.969 | S. cerevisiae deletion strains, locus YOR083W, strain WHI5 (second series), active compounds read low 1.02 | [2] 0.99 | [3] 0.996

COC(=O)c1c(OC)ccc(N=CNO)c1OC
inactive: [4] 1 | [5] 0.982 | [6] 0.993 | [7] 1.01 | [1] 0.962 | [8] 1.01 | [9] 1 | [10] 1.05 | [11] 0.986 | S. cerevisiae deletion strains, locus YJL187C, strain SWE1, active compounds read low 0.985 | [12] 1 | [13] 0.976 | [14] 1.01 | [15] 1.02 | [16] 1 | [17] 0.999 | [18] 0.997 | [19] 0.993 | [20] 0.999 | [21] 0.926 | [22] 0.94 | [23] 0.989 | [24] 1.03 | [25] 1 | [26] 0.996 | [2] 0.888 | [3] 1.01 | [27] 1.07 | S. cerevisiae strains, strain wild type, active compounds read low 1.03

Cc1cc(N=CNO)c2ccccc2n1
inactive: [4] 1 | [5] 0.994 | S. cerevisiae deletion strains, locus YCL061C, strain MRC1, active compounds read low 0.976 | [6] 0.966 | [7] 0.997 | [1] 0.938 | [8] 0.999 | [9] 0.981 | S. cerevisiae deletion strains, locus YGR229C, strain SMI1, active compounds read low 1.01 | [10] 0.869 | [11] 1.04 | [12] 0.959 | [13] 1 | [14] 0.997 | [15] 0.959 | [16] 0.989 | [17] 0.932 | [18] 0.988 | [19] 1.01 | [20] 1 | [21] 0.994 | [22] 1.19 | S. cerevisiae deletion strains, locus YNL128W, strain TEP1, active compounds read low 0.966 | [23] 0.987 | [24] 0.919 | [25] 0.962 | [26] 0.982 | [2] 1.04 | [3] 0.966 | [27] 0.955
